# Data taken from the supplement of paper PMC12636033.
# ± gives the standard deviation of the averaged measurements. The full ranking holds about 33,000 sequences; the median of “E-score (rank enrichment, -0.5 to 0.5)” is about -0.0043, and the highest 2% start at about 0.24. This is one part of a sample in which the highest values are shown more often than they occur.
# System: 2Sp-muMax20 (muMax20 with two 2,6-bis(methyl)pyridine Cys staples)
# Assay: PBM 8-mer E-score (E-score (rank enrichment, -0.5 to 0.5)); higher = stronger preferential binding
# Procedure: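 Protein binding microarray (universal PBM chip covering all 10-mers in fixed probe flanks) with chemically synthesized human Max(13-93) bHLH-LZ analogs (not full-length Max) bearing noncanonical residues (hArg, Tha, Aib, Nle at 65) and aromatic Cys staples. Read-out per 8-mer (and its reverse complement): E-score (rank-based enrichment, -0.5 to 0.5) and Z-score of median probe intensity.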
row,Sequence,PBM 8-mer E-score
1,ACCGCACT,-0.193 ± 0.07
2,CGTTAACA,0.0471 ± 0.048
3,ATTCGTTG,-0.0514 ± 0.066
4,ACGGGTGA,-0.227 ± 0.052
5,AGGCGGGA,0.0612 ± 0.085
6,ATGTGAAC,0.119 ± 0.0064
7,CATAATAA,0.0619 ± 0.015
8,ACCCCACC,0.236 ± 0.05
9,ACCGCATG,0.132 ± 0.074
10,TATACAAA,0.256 ± 0.065
11,CGGTGTGC,-0.209 ± 0.041
12,ACAAGTAG,0.00901 ± 0.018
13,AACGCGAC,0.0983 ± 0.018
14,CCATGCGA,0.0984 ± 0.026
15,ATGTTTAC,0.243 ± 0.073
16,CCGGGCTA,-0.277 ± 0.0046
17,GCGAGGTA,-0.144 ± 0.19
18,ATATCCTC,0.265 ± 0.056
19,ACTAGAAC,0.0769 ± 0.048
20,CTACTTTA,0.0402 ± 0.06
21,AAAAGGTG,-0.103 ± 0.028
22,GTAATTAC,0.177 ± 0.0081
23,ACTCGCTG,-0.155 ± 0.038
24,ACAATAAC,0.0634 ± 0.07
25,AGCGTGTG,0.146 ± 0.035

row,Sequence,PBM 8-mer E-score
1,CAAATGCA,0.064 ± 0.011
2,GAGGGTTA,0.064 ± 0.0085
3,CCCAATTA,0.203 ± 0.057
4,CGTGTGTA,0.239 ± 0.011
5,GTAAAACA,0.174 ± 0.056
6,CCAATAAA,0.211 ± 0.035
7,AAAAAACT,0.0474 ± 0.0053
8,GGAGGGGA,0.244 ± 0.028
9,CTTATAAA,0.184 ± 0.071
10,ACGACGCT,-0.0201 ± 0.033
11,CAGATGTC,-0.0701 ± 0.0093
12,AAAAAGCA,0.206 ± 0.014
13,ACATATCA,0.299 ± 0.0056
14,TGCATTAA,0.285 ± 0.014
15,AGGGCGGC,-0.0202 ± 0.17
16,CACATCTA,0.258 ± 0.014
17,AGAGGGCT,-0.00447 ± 0.07
18,CCCCCAGC,-0.295 ± 0.034
19,GGGCGGGA,0.302 ± 0.009
20,CATGATAG,0.0923 ± 0.043
21,CACGTGGG,0.436 ± 0.0081
22,ATTCTACA,0.253 ± 0.021
23,CTGTAGAA,0.0793 ± 0.045
24,TAACTAGA,0.216 ± 0.032
25,CTGCAACC,-0.145 ± 0.031

row,Sequence,PBM 8-mer E-score
1,CAACTATA,0.203 ± 0.018
2,AGTATACC,0.0537 ± 0.062
3,AAAAGAAA,0.0569 ± 0.052
4,AAGCTTAT,0.25 ± 0.032
5,AAGGGGCG,-0.00545 ± 0.089
6,CACGCGGC,0.299 ± 0.034
7,GGTGATTA,0.0438 ± 0.06
8,CGATAAGC,-0.0518 ± 0.16
9,GGGGGGGA,-0.1747 ± 0.00091
10,CTTCCCCA,0.0675 ± 0.046
11,AATATATC,0.239 ± 0.051
12,CAAGGCCG,-0.065 ± 0.016
13,GAATGACA,-0.0425 ± 0.0067
14,ACTACTAT,0.146 ± 0.12
15,ACCACGGT,-0.234 ± 0.057
16,ATCCCCCA,-0.224 ± 0.14
17,ATACGTAT,0.339 ± 0.022
18,ACAAGATG,0.115 ± 0.02
19,ATCGTAAG,-0.0242 ± 0.048
20,GATAATAA,0.161 ± 0.11
21,CCCGTGTC,-0.204 ± 0.024
22,CGGTGATC,-0.15 ± 0.0077
23,CGGCACCC,-0.139 ± 0.13
24,AACCCCCA,-0.297 ± 0.061
25,ATGTCATA,0.189 ± 0.012

row,Sequence,PBM 8-mer E-score
1,AGTCATAT,0.24 ± 0.015
2,GGCGCACC,-0.281 ± 0.032
3,AAGCCAGT,-0.0999 ± 0.034
4,ATAAATAG,0.191 ± 0.021
5,CTAATTGA,-0.0167 ± 0.015
6,TGACCCCA,0.108 ± 0.02
7,ACCAAACC,0.0152 ± 0.034
8,CCGCCCCC,-0.261 ± 0.11
9,ACAGACGG,-0.07 ± 0.089
10,TCAGGGGA,0.143 ± 0.019
11,CCGAAACG,-0.122 ± 0.032
12,AAAGCTGA,0.285 ± 0.0073
13,ACATGTAG,0.241 ± 0.051
14,TGACCTAA,0.00115 ± 0.0031
15,AGATGTTG,-0.146 ± 0.015
16,CGGGGACA,-0.0692 ± 0.1
17,AGAAACAA,0.23 ± 0.034
18,GAGGTACA,-0.0106 ± 0.013
19,GAGCTCAC,0.0534 ± 0.12
20,CGGAGTTA,-0.187 ± 0.057
21,AAGGCCTA,0.00342 ± 0.048
22,AGCCACGG,-0.2315 ± 0.00033
23,ACATGGGG,0.246 ± 0.072
24,CTTCCGAA,-0.23 ± 0.024
25,TACGAGAA,0.0414 ± 0.0095

row,Sequence,PBM 8-mer E-score
1,GGGTGAAC,-0.0445 ± 0.0025
2,ACCGGCAT,-0.121 ± 0.029
3,CCATATGC,0.134 ± 0.054
4,ATTCTCAC,0.0448 ± 0.078
5,GATGATTA,0.103 ± 0.0017
6,ACACAAAG,0.206 ± 0.045
7,AAATTATG,0.134 ± 0.036
8,CATGCATC,0.081 ± 0.025
9,GATGACGA,0.165 ± 0.017
10,AAGCGTGG,0.0965 ± 0.049
11,AACTATTC,-0.0563 ± 0.067
12,CATGGGCG,-0.0275 ± 0.017
13,ACGTGGTC,0.129 ± 0.092
14,GATGCTGA,-0.077 ± 0.021
15,CTTGCGCA,0.266 ± 0.0099
16,ACCTTGAC,0.00626 ± 0.011
17,AGTAATAT,0.25 ± 0.05
18,ATACAAAA,0.359 ± 0.0063
19,ACTTTATA,0.192 ± 0.053
20,ATCATGAT,0.257 ± 0.011
21,AAGGCCTG,-0.212 ± 0.061
22,ACGCATGC,0.277 ± 0.06
23,ACATATAA,0.333 ± 0.0052
24,GTTACATA,0.106 ± 0.096
25,ATTACTAG,-0.00656 ± 0.053

row,Sequence,PBM 8-mer E-score
1,ACGTCGCA,-0.0865 ± 0.15
2,CGCGGTCA,-0.174 ± 0.092
3,CCATTTCG,-0.131 ± 0.16
4,TAATAAAA,0.231 ± 0.053
5,GCTGTTGA,-0.119 ± 0.013
6,ATATGAAA,0.219 ± 0.031
7,TCCGAAAA,-0.0537 ± 0.063
8,ACAGTGGC,-0.0719 ± 0.054
9,GATAACTA,0.245 ± 0.029
10,CTAGAATA,0.108 ± 0.076
11,CGGGATCA,-0.0799 ± 0.0016
12,AGTTTCAA,-0.0457 ± 0.0064
13,CTATTGCC,-0.045 ± 0.019
14,AGATGCCG,-0.118 ± 0.13
15,GCCCATAA,-0.0636 ± 0.086
16,GATAGCAC,0.151 ± 0.043
17,TAAGAGCA,0.145 ± 0.072
18,GTGTGATA,0.15 ± 0.061
19,CTTGCGCC,-0.148 ± 0.036
20,ATTACTGA,0.103 ± 0.074
21,CGCCCACC,0.274 ± 0.055
22,AATGGATG,-0.124 ± 0.015
23,GATGGGTA,0.249 ± 0.014
24,AGTGCCCG,-0.183 ± 0.011
25,CAAGAGCC,-0.0162 ± 0.036

row,Sequence,PBM 8-mer E-score
1,ACGTTACT,0.097 ± 0.078
2,ATAACACG,0.269 ± 0.011
3,AATATAAA,0.245 ± 0.03
4,CGCGTGTC,0.139 ± 0.067
5,ACCACCCC,0.0435 ± 0.03
6,CCTAAATA,0.125 ± 0.0015
7,CCCACCCG,0.29 ± 0.03
8,CGCCGATC,-0.128 ± 0.13
9,CGACATGC,0.0468 ± 0.0062
10,GGTATAAA,0.134 ± 0.012
11,ACCCCTAA,0.163 ± 0.11
12,ATCCCCAC,0.247 ± 0.038
13,AAAAGCTA,0.141 ± 0.049
14,GTCTCTCA,-0.0452 ± 0.0099
15,TAGACATA,0.0769 ± 0.014
16,GGTAATTA,0.147 ± 0.011
17,CTTATCAC,0.00992 ± 0.026
18,CAGTCATG,0.0672 ± 0.14
19,AATGATAC,0.193 ± 0.13
20,ATGATGTC,0.14 ± 0.091
21,AATCCACT,-0.0636 ± 0.11
22,AAGTTTCG,0.0139 ± 0.064
